The values below come from PubChem BioAssay (NCATS).

Inconclusive results are not listed. The source made the active and inactive calls. Unless noted, the call rests on the fitted dose curve; in most records, active means well fitted curve in the direction sought with a large enough effect; inconclusive means small, poorly fitted or top-dose-only effect, or another doubt; inactive means no such curve, though single readings can be large; an effect the other way counts as inactive or inconclusive.

Test [1] concerns the target Lysosomal acid glucosylceramidase (Homo sapiens) (UniProt P04062). The test is described as follows: Glucocerebrosidase-p2 (AID 348; in the data active means potency below about 10 µM; further: potency means the concentration at half of the fitted maximal effect). As to conditions: purified GBA, blue fluorogenic substrate, 40 min. In outline:
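Compounds titrated from 0.6 nM upwards against 0.2 nM enzyme in pH 5.9 citric acid/KH2PO4, taurocholate, tween-20; blue fluorogenic substrate 80 uM, 40 min room temperature, stopped and read Ex 365/Em 440 for AC50.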

Test [2] can be described thus: AP1 Signaling Pathway (AID 357; active means well fitted curve in either direction with a large enough effect, not every such curve was filed as active; further: on the % scale 0 is the no-effect control and ±100 the full control effect). The note with it: ME-180 AP-1-bla reporter, EGF-induced, beta-lactamase ratio, 5 h; at 7.69 µM (top of the series) unless noted. In outline: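 In this screen, ME-180 cells in Opti-MEM with 0.5% dialyzed FBS received EC50 EGF and compound titrations for 5 h. AP-1 reporter beta-lactamase was detected via CCF4 ratio, giving AC50 for positive and negative modulators.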

Test [3] in a line: NFAT Signaling Pathway (AID 444; active means well fitted curve in either direction with a large enough effect, not every such curve was filed as active;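 further: carbachol stimulus at about its EC50 of 1 µM final; on the % scale 0 is the no-effect control and ±100 the full control effect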). As to conditions: Jurkat NFAT-bla M1, carbachol, beta-lactamase ratio, 5 h; at 7.69 µM (top of the series) unless noted. In outline: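 Jurkat cells carrying an NFAT-driven β-lactamase reporter and co-transfected muscarinic M1 receptor were treated with compound plus carbachol (1 uM final, an EC50 level) for 5 h at 37 °C. CCF4 loading followed for 1 h at RT; 460/530 nm ratio gave %activity.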

Test [4] can be described thus: Stat Signaling Pathway (AID 446; active means well fitted curve in either direction with a large enough effect, not every such curve was filed as active;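 further: ME-180 cervical cancer cells given 40 pM IL-6 alongside compound; SIE-controlled beta-lactamase reporter measured as 460/530 nm FRET emission ratio; on the % scale 0 is the no-effect control and ±100 the full control effect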). As to conditions: ME-180 SIE beta-lactamase reporter, IL-6 stimulated, 5 h; at 7.69 µM (top of the series) unless noted. The essentials: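 ME-180 SIE-bla cells; overnight plating; cpd + IL-6 40 pM, 5 h, 37 C; LiveBLAzer 2.5 h RT; 460/530 nm emission ratio. Normalized to 300 pM IL-6 and 125 nM JAK inhibitor controls.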
For test [5], the target named is Glucocorticoid receptor (Homo sapiens) (UniProt P04150). Nature of the test: GR-GFP Redistribution (AID 450;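 active means compounds whose dose series gives a full or clear partial fitted curve of increased nuclear translocation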; further: potency means the concentration at half of the fitted maximal effect). The note with it: U2OS GR-GFP nuclear translocation, laser cytometry, 2 h.
Glucocorticoid receptor (Homo sapiens), sequence (P04150 whole entry, looked up, the tested form may be a part): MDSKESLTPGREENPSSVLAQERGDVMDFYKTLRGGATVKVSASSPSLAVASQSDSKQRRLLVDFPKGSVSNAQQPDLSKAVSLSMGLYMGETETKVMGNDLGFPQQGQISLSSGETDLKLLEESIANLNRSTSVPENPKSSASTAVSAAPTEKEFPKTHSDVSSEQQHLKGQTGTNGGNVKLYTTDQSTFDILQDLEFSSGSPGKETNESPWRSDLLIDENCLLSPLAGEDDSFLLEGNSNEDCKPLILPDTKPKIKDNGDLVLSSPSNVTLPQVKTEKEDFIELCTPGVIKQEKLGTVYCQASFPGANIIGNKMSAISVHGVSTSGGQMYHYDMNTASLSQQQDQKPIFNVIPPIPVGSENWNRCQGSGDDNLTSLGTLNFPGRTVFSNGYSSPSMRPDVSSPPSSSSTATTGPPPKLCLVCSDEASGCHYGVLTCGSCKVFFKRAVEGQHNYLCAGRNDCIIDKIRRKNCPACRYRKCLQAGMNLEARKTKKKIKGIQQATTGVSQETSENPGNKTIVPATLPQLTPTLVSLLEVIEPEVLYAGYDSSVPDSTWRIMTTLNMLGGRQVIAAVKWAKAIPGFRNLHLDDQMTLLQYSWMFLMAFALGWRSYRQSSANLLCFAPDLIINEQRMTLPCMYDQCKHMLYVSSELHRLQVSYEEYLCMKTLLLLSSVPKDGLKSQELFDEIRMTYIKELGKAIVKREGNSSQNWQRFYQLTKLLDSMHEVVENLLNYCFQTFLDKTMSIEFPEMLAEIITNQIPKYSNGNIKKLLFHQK
For test [6] the target is unchanged. Nature of the test: GR-EFC Redistribution (AID 451; calls by dose curve; further: potency means the concentration at half of the fitted maximal effect). The note with it: CHO-K1 GR-EFC translocation, beta-gal luminescence, 2 h. The essentials: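 CHO-K1 cells stably expressing nuclear-localized β-gal enzyme acceptor and GR fused C-terminally to the enzyme donor fragment; ligand-driven nuclear translocation restores β-gal by complementation. Compounds titrated up to 46 uM final, 2 h at 37 °C; luminescence read.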

Test [7] has as its target Mitogen-activated protein kinase 10 (Mus musculus) (UniProt Q61831). The test is described as follows: JNK3 AlphaScreen Assay (AID 530; active means well fitted curve in either direction with a large enough effect, not every such curve was filed as active;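 further: kinase came from lysate of stimulated human HepG2 cells; signal reports phosphorylation of biotinylated GST-cJun 1-79 at Ser73 with 10 µM ATP; on the % scale 0 is the no-effect control and ±100 the full control effect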). As to conditions: JNK3 lysate, c-Jun phosphorylation; series mostly up to 57.1 µM. The essentials:
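JNK3 came from HepG2 lysates pre-activated with IL-1beta and TNF-alpha and phosphorylated biotinylated GST-cJun (1-79) at 10 uM ATP, pH 7.6, room temperature. Compounds were titrated. AlphaScreen signal used anti-phospho-cJun (Ser73) antibody.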

Test [8] has as its target 3',5'-cyclic-AMP phosphodiesterase 4B (Homo sapiens) (UniProt Q07343). The test is described as follows: qHTS Assay for Inhibitors of PDE-IV (AID 607; active means well fitted activation curve with a large enough effect in the main read-out, with a control signal flat, not every such curve was filed as active; further: % of control where 0% means no effect). As to conditions: HEK293 ACTOne CNG channel cells, membrane potential fluorescence; series mostly up to 22.9 µM. The essentials: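 ACTOne HEK293 cells carry a modified cAMP-gated CNG channel and express endogenous PDE4; plated 1000 cells/well, compounds up to 22.9 uM final. Membrane-potential dye fluorescence (ex 535/em 590) was read; parental cells received 10 uM forskolin + 100 uM RO 20-1724.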

Test [9] is described as follows: qHTS Assay for Lipid Storage Modulators (AID 1519; calls by dose curve; further: potency means the concentration at half of the fitted maximal effect). As to conditions: Drosophila S3 cells, BODIPY lipid droplet/cell ratio, laser cytometry, cells loaded with oleic acid; for activity change, negative = inhibition: at 57.5 µM (top of the series). In outline: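 Cells seeded at 5,000 per well were treated with compounds over a concentration series and loaded with oleic acid (400 uM, as added). Lipid droplet fluorescence (488 nm excitation, 500-530 nm channel) was read by laser-scanning cytometry and normalized to 20 uM Triacsin C.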

Test [10] deals with Dual specificity protein kinase CLK4 (Homo sapiens) (UniProt Q9HAZ1). Nature of the test: qHTS Assay for Inhibitors of CDC-like Kinase 4 (Kinase-Glo Assay) (AID 1770). Further: on the % scale 0 is the no-effect control and ±100 the full control effect; nearly all actives have a fitted effect of over 65% in size. As to conditions: recombinant Clk4, Kinase-Glo ATP depletion luminescence; series mostly up to 66.7 µM. The essentials: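 Substrate mix (RS peptide 100 uM, ATP 1 uM) dispensed, compound pinned in, then Clk4 added to 25 nM final. Incubated 4.5 h at RT; Kinase-Glo reagent added, luminescence read after 5 min.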
Dual specificity protein kinase CLK4 (Homo sapiens), sequence (Q9HAZ1 whole entry, looked up): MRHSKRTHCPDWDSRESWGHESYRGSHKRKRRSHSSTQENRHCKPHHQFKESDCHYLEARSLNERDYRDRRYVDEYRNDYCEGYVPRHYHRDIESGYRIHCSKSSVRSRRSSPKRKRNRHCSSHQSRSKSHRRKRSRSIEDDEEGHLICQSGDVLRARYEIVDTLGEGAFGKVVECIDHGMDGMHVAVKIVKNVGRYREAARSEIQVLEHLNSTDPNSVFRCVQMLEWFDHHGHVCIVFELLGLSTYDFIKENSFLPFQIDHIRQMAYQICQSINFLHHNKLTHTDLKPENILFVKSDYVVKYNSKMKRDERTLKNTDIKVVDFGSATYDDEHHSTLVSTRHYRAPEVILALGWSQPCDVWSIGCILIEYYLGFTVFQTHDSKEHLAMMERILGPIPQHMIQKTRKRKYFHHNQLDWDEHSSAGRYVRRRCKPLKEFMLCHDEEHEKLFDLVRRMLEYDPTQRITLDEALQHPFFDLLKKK

The target is the same in test [11]. Nature of the test: qHTS Assay for Inhibitors of CDC-like Kinase 4 (ADP-Glo Assay) (AID 1771). Further: on the % scale 0 is the no-effect control and ±100 the full control effect; nearly all actives have a fitted effect of over 70% in size. The note with it: recombinant CLK4, ADP-Glo luminescence; series mostly up to 80 µM. In outline: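 Clk4 (25 nM) was incubated 1 hr at room temperature with 100 uM RS repeat peptide and 1 uM ATP in buffer with 2 mM MgCl2, 0.5 mM EGTA, 2.5 mM DTT. ADP formed was quantified by ADP-Glo luminescence.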

For test [12] the target is unchanged. The test is described as follows: qHTS Assay for Inhibitors of CDC-like Kinase 4 (ADP-FP Assay) (AID 1795). Further: on the % scale 0 is the no-effect control and ±100 the full control effect; nearly all actives have a fitted effect of over 60% in size. The note with it: Transcreener ADP fluorescence polarization; series mostly up to 50 µM. In outline: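 Clk4 6.25 nM; RS peptide 100 uM; ATP 1 uM; 25 mM Tris pH 7.5, 10 mM MgCl2; 1 h reaction. ADP detected via antibody/orange tracer FP displacement; TG003 positive control.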

In test [13] the target is Ubiquitin carboxyl-terminal hydrolase 1 (Homo sapiens) (UniProt O94782). Nature of the test: Inhibitors of USP1/UAF1: Pilot qHTS (AID 504865).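 Further: rhodamine fluorescence freed from ubiquitin-rhodamine substrate followed over time; top concentration of the series differs between compounds; on the % scale 0 is the no-effect control and ±100 the full control effect; nearly all actives have a fitted effect of over 35% in size.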 The note with it: purified USP1/UAF1, Ub-rhodamine cleavage fluorescence; series mostly up to 54.9 µM. The essentials:
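In 50mM HEPES pH 7.8 containing 0.5mM EDTA, 1mM TCEP, 0.1 mg/ml BSA and 0.01% Tween-20, 1nM USP1/UAF1 is exposed to compound for 15 min, then Ub-Rho (150nM final) is added and fluorescence is read over time.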

The nature of test [14]: Primary qHTS for small molecule stabilizers of the endoplasmic reticulum resident proteome: Secreted ER Calcium Modulated Protein (SERCaMP) assay (AID 1508630). Further: on the % scale 0 is the no-effect control and ±100 the full control effect. As to conditions: SH-SY5Y GLuc-SERCaMP (Gaussia luciferase released on ER calcium loss) secretion, thapsigargin, luminescence; series mostly up to 38.4 µM. The essentials: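 GLuc-SERCaMP-expressing SH-SY5Y cells, pretreated 16 h with compound, are challenged with thapsigargin to empty ER calcium stores; after 4 h, coelenterazine is added directly to the medium and luminescence is imaged.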

Where [15] appears, read: measured here: cell count channel max response.
Setting [16] is: measured here: lipid channel max response.

3',5'-cyclic-AMP phosphodiesterase 4B (Homo sapiens), sequence (Q07343 whole entry, looked up): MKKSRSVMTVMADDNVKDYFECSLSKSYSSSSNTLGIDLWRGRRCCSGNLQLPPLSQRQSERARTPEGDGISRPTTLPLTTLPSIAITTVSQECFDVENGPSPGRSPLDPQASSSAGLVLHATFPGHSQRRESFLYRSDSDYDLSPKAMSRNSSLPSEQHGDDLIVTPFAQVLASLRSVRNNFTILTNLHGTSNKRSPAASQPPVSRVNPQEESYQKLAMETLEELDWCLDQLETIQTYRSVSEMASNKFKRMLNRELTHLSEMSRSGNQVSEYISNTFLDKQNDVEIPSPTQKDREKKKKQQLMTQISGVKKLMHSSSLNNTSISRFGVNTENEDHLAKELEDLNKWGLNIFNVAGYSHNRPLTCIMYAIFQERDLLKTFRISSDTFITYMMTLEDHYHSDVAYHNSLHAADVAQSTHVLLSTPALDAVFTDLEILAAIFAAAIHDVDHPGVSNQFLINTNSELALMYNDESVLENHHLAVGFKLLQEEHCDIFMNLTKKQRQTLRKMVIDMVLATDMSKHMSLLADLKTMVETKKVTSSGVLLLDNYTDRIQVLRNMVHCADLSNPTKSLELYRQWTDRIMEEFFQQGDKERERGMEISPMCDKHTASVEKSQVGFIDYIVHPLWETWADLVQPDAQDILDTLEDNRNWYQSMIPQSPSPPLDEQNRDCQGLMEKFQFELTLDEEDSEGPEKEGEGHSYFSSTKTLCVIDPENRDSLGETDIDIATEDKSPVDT
Ubiquitin carboxyl-terminal hydrolase 1 (Homo sapiens), sequence (O94782 whole entry, looked up): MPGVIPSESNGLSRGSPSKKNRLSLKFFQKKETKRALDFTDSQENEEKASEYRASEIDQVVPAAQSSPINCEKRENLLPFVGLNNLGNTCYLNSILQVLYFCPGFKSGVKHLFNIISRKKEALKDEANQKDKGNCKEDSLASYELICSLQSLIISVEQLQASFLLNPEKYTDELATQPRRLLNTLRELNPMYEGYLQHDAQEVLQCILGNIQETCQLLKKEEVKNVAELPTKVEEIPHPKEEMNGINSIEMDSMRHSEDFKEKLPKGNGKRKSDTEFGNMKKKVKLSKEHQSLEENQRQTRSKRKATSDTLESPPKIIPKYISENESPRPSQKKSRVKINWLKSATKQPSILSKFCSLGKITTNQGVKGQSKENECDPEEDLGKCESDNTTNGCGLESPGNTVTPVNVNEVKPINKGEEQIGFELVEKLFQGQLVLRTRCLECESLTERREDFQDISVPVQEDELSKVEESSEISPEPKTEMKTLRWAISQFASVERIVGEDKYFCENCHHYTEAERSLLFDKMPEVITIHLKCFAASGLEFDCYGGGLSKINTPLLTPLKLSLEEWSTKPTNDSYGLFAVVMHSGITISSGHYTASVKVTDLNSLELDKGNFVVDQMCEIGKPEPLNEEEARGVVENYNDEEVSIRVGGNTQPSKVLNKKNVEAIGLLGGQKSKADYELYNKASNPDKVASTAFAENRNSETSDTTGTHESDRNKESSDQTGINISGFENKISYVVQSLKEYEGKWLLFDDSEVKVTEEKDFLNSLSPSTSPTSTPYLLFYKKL
Lysosomal acid glucosylceramidase (Homo sapiens), sequence (P04062 whole entry, looked up): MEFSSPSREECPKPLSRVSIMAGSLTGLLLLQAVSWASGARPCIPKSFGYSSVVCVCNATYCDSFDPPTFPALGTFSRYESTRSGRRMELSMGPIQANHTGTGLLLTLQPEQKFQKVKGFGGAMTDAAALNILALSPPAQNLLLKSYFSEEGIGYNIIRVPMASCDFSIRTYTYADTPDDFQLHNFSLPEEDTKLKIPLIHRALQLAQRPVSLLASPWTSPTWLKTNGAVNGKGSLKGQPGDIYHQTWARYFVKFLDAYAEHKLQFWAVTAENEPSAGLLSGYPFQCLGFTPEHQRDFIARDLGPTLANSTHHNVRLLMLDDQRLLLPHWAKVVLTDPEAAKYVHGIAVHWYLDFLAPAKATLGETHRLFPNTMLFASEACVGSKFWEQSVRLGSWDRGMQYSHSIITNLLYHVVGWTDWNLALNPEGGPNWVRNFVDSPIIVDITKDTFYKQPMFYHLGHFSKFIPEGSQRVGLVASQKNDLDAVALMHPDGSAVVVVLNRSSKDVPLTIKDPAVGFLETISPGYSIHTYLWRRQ

For `COc1ccc(Oc2ncc3nc(-c4ccc(Cl)cc4)c(=O)n(C[C@H]4CCCO4)c3n2)cc1`, the Potency in test [1] was > 11.4 µM (inactive); in [5], > 9.22 µM (inactive); in [6] it was > 46 µM (inactive); in test [9] it was 28.2 µM (active). Besides, the activity change, negative = inhibition in test [2] was -19.3% (inactive); in test [3] it was -18.6% (inactive). For the same compound, the activity, negative = inhibition in test [4] was -13.9% (inactive). Moreover, the compound was called inactive in [7]. Moreover, the Potency result in test [8], in test [10], in test [11], in test [12], in test [13] and in [14] was “inactive” each time. Moreover, the figures for the max response in [9] (setting [15]) and in test [9] (setting [16]) were -25.3% and -85.4%, respectively.
Turning to `N#CCCn1c(=O)cnc2cnc(Oc3ccccc3)nc21`, the Potency in test [1] was > 11.4 µM (inactive); in test [5], > 9.22 µM (inactive); in [6], > 46 µM (inactive). Also, the results for the activity change, negative = inhibition in test [2], in test [3] and in test [9] were -16.3% (inactive), 11.7% (inactive) and 5.36% (inactive), respectively. The activity, negative = inhibition in test [4] was -2.6% (inactive). In test [7], the compound was classed as inactive. The results for the max response in test [9] (setting [15]) and in [9] (setting [16]) were 9.06% and 13.1%, respectively. For the same compound, the Potency entry in test [10], in test [11], in test [12], in [13] and in [14] was “inactive” each time.
For `COc1ccc(-c2nc3cnc(N4CCOCC4)nc3n(C)c2=O)cc1`, the Potency is > 11.4 µM (inactive) in test [1], > 9.22 µM (inactive) in test [5] and > 46 µM (inactive) in test [6]. The activity change, negative = inhibition in test [2] is -14.2% (inactive); in test [3], -0.157% (inactive); in test [9], 1.23% (inactive). Moreover, the activity, negative = inhibition in [4] is -2.93% (inactive). Also, the compound was classed as inactive in test [7]. Besides, the Potency entry in test [8], in test [10], in test [11], in [12], in test [13] and in [14] was “inactive” each time. The results for the max response in [9] (setting [15]) and in test [9] (setting [16]) were 7.61% and 5.75%, respectively.
Turning to `O=c1c(-c2cc(F)cc(F)c2)nc2cnc(N3CCOCC3)nc2n1Cc1cccs1`, the Potency in test [1] is > 11.4 µM (inactive); in [5], > 9.22 µM (inactive); in test [6], > 46 µM (inactive). The activity change, negative = inhibition in test [2] was 6.66% (inactive); in [3], 22.7% (inactive); in [9], 3.39% (inactive). The activity, negative = inhibition in test [4] was 6.69% (inactive). For the same compound, in [7], the compound was classed as inactive. Besides, the Potency entry in [8], in [10], in test [11], in [12], in [13] and in test [14] was “inactive” each time. Also, the max response stood at 18.1% in test [9] (setting [15]) and 23.4% in test [9] (setting [16]).
For `Cc1cnc(CNc2ccnc(-c3ccccc3CN(C)C)n2)cn1`, the figures for the Potency in test [1] and in [5] were > 11.4 µM (inactive) and > 46 µM (inactive), respectively. Also, the figures for the activity change, negative = inhibition in test [2], in test [3] and in test [9] were 10.8% (inactive), -5.1% (inactive) and 5.8% (inactive), respectively. The activity, negative = inhibition in [4] was 12.3% (inactive). Further, the compound was called inactive in [7]. The Potency entry in [8], in [10], in test [11], in [12], in test [13] and in test [14] was “inactive” in each case. The max response in [9] (setting [15]) came to 23.9%; in test [9] (setting [16]) it was 27.5%.
Turning to `COc1ccc(Oc2ncc3nc(C)c(=O)n(Cc4cccc(OC)c4)c3n2)cc1`, the Potency in [1] was > 11.4 µM (inactive); in test [5], > 9.22 µM (inactive); in test [6], > 46 µM (inactive). For the same compound, the results for the activity change, negative = inhibition in test [2], in [3] and in test [9] were -16% (inactive), 6.92% (inactive) and 4.03% (inactive), respectively. In addition, the activity, negative = inhibition in test [4] was -8.96% (inactive). Also, in test [7], the outcome was inactive. Further, the figures for the max response in test [9] (setting [15]) and in [9] (setting [16]) were 6.56% and 8.3%, respectively. The Potency result in test [10], in test [11], in test [12], in test [13] and in test [14] was “inactive” throughout.
